According to paper PMC4336329 (PLoS ONE, 2015):
Out of some 310,000 compounds screened, about 14,000 (4.5%) showed an effect of 50% or more. The effect is printed as a negative number. What follows is part of a selection rich in strong results, with near analogues and random picks from the rest.

These molecules were tested against human ether-à-go-go-related gene (hERG) potassium channel (human, UniProt Q12809) (assay: primary screen, population patch clamp on CHO cells stably expressing hERG; higher = less effect of the substance).
Chain of human ether-à-go-go-related gene (hERG) potassium channel (Q12809 whole entry, looked up): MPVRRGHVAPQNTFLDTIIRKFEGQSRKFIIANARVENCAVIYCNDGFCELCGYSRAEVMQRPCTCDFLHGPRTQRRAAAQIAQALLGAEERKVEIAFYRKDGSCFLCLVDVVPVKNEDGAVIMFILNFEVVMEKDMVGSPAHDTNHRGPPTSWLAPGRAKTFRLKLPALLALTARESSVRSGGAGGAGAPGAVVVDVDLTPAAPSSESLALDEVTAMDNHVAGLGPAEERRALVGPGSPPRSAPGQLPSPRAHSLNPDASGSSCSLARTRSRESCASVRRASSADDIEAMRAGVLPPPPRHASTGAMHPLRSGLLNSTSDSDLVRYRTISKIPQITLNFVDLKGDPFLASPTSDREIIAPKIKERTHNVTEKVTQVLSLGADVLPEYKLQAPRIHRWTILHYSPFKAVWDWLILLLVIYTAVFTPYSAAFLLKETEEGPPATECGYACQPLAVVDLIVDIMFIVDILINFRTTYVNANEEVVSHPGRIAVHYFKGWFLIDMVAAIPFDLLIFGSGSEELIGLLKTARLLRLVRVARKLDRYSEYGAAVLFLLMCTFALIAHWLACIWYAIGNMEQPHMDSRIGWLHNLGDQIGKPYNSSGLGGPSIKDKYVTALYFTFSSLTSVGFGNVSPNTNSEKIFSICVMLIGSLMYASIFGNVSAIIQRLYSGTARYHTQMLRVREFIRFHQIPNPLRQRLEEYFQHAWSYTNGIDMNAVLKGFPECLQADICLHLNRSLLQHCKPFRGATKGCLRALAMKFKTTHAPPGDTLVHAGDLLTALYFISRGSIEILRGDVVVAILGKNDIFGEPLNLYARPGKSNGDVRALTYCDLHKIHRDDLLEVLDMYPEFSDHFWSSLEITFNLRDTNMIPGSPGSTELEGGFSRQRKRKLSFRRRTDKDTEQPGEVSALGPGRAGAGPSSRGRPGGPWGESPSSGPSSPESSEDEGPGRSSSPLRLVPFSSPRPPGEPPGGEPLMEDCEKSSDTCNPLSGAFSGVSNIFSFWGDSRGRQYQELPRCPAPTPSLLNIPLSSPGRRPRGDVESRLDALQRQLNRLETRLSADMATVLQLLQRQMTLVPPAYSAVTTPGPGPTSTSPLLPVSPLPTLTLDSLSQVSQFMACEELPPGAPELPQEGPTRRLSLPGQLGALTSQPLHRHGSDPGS
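Also: peak tail current of the secondary pulse compared with the same well before compound.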

| Compound | hERG current change (%, negative = inhibition) at 10uM [%] |
| --- | --- |
| Cc1nc2ccc(C(=O)O)cc2c2c1CC(C)S2 (centres unmarked) | -16 |
| CC(C)n1c(=N)c(C(=O)NCCc2ccccc2)cc2c(=O)n3ccccc3nc21 | -75.1 |
| O=C(NCCc1ccccc1)C1CC(=O)N(CCc2ccccc2)C1 (centres unmarked) | 6.57 |
| COc1ccc(C(=O)Nc2nc(CC(=O)NCCc3ccccc3OC)cs2)cc1 | -6.94 |
| CCCCNCCOCCOc1ccccc1-c1ccccc1.O=C(O)C(=O)O | -50.1 |
| Cc1ccc(S(=O)(=O)NCCC(=O)OCC(=O)NC(=O)c2cccn2C)cc1 | -12.5 |
| O=C(O)c1ccc(CSc2nnc(-c3ccc(Cl)cc3)o2)cc1 | 26.5 |
| OC(C#CCN1CCCC1)c1ccccc1 (centres unmarked) | -2.28 |
| CCOc1ccc(Br)cc1S(=O)(=O)N1CCC(C(N)=O)CC1 | -8.56 |
| CCN(C(=O)COC(=O)/C=C/c1ccco1)c1c(N)n(Cc2ccccc2)c(=O)[nH]c1=O | -1.01 |
| OCC[C@H]1C[C@H](O)[C@@H](O)[C@]2(CCc3ccccc3O2)O1 | 6.41 |
| C=CCn1c(CCNC(=O)c2cccs2)nnc1SCC(=O)Nc1cccc(F)c1 | -34.6 |
| CCN(CC)CCOc1ccccc1OC.O=C(O)C(=O)O | -11 |
| Cc1ccc(CN2CCN(Cc3ccc(-n4cccn4)cc3C)CC2CCO)cc1 (centres unmarked) | -78.6 |
| COc1cccc(CC(=O)OCC(=O)NC2(C#N)CCCCC2)c1 | 16.5 |
| CC(=O)c1ccc(N2CCN(C(=O)Cc3ccccc3)CC2)c(F)c1 | -9.6 |
| COc1ccccc1N1CCN(c2ccc([N+](=O)[O-])cn2)CC1 | 0.823 |
| CCOC(=O)c1c(C)oc2cc(Br)c(O)c(Br)c12 | 8.34 |
| COc1ccc(N2CCN(c3ncnc4scc(-c5ccc(C)cc5)c34)CC2)cc1 | 13 |
| Cc1ccc(NC2CCCN(C(=O)c3ccc(F)cc3)C2)cc1C (centres unmarked) | -9.71 |
| Clc1ccc(N2CCN(Cc3ccc(Br)o3)CC2)cc1 | 7.93 |
| CC(C)(C)c1ccc(C(=O)NCCN2CCOCC2)cc1 | 1.01 |
| COc1cccc(NC(=O)CCNS(=O)(=O)c2ccc3c(c2)CC(C)N3C(=O)C2CC2)c1 (centres unmarked) | -5.18 |
| Cc1c(NC(=O)CSc2nnnn2-c2ccc(C(=O)O)cc2)c(=O)n(-c2ccccc2)n1C | 20.8 |

| Compound | hERG current change (%, negative = inhibition) at 10uM [%] |
| --- | --- |
| CC(OC(=O)c1ccccc1C(=O)N(C)c1ccccc1)C(=O)Nc1ccccc1[N+](=O)[O-] (centres unmarked) | -45.5 |
| CCOC(=O)c1[nH]c2ccc(F)cc2c1NC(=O)c1ccccc1C(=O)O | 19.4 |
| COc1ccc(-c2cn(-c3ccccc3)c(=S)[nH]2)cc1OC | 16.1 |
| Cc1cccc(NC(=O)CSCC(=O)Nc2cc(Cl)ccc2N2CCN(C)CC2)c1 | -72.8 |
| CCC(C)c1ccc(NC(=S)NC2CCN(Cc3ccccc3)CC2)cc1 (centres unmarked) | -61.8 |
| COc1ccccc1N1CCN(Cc2cccc(OC)c2O)CC1 | -64.9 |
| COc1cccc(C2c3[nH]c4ccccc4c3CCN2Cc2cccn2-c2ncccn2)c1 (centres unmarked) | -76.1 |
| O=C(Oc1c(Br)cc([N+](=O)[O-])cc1Br)c1cccnc1 | 16.7 |
| C=CCn1c(CCNC(=O)c2ccccc2F)nnc1SCC(=O)Nc1ccc(OC)cc1 | 3.94 |
| OCc1nnc2c3ccccc3c(-c3ccccc3)nn12 | -4.77 |
| Cc1cc(C)nc(N2CCC(C(=O)NCc3ccccc3)CC2)n1 | 3.44 |
| COCCN(CCOC)c1nc(-c2ccc(C)cc2)nc2ccccc12.Cl | -65.4 |
| Cc1ccccc1CC1(CO)CCCN(C(=O)c2ccccc2N(C)C)C1 (centres unmarked) | -1.63 |
| CC1=CC(=O)C=C(C)C1=NOc1ccc([N+](=O)[O-])cc1 | -3.45 |
| CCN(CC)S(=O)(=O)c1cccc(NC(=O)COc2ccc(Cl)cc2Br)c1 | 2.59 |
| CC[n+]1c(/C=C/Nc2ccccc2)sc2ccccc21.[I-] | -72.2 |
| CC(C)CCNS(=O)(=O)c1cc2c3c(c1)CCN3C(=O)CC2 | 2.2 |
| O=C(Nc1ccccc1N1CCN(C(=O)c2ccccc2)CC1)c1cccc(Cl)c1 | -67.8 |
| O=C(c1ccccc1)c1ccc(-n2ccnc2)c([N+](=O)[O-])c1 | -25.8 |
| CCN(CC(=O)NCc1cccs1)S(=O)(=O)c1ccc(C(C)C)cc1 | -53.3 |
| CC(=O)Nc1c(O)nc(SCC(=O)Nc2cccc(C)c2)[nH]c1=O | 14.8 |
| CCCCOc1ccc(-c2csc(N)n2)cc1[N+](=O)[O-] | 11.2 |
| Cc1ccccc1-n1ncc2c1CC(C)(C)CC2NC(=O)c1cn[nH]c1C (centres unmarked) | -6.22 |
